About 79,000 compounds went through this panel and 15% of them were active in at least one assay; those are over-represented in the sample as a whole. Cut-off read from the data, not from the text of the source: active = growth inhibition above about 70%; inactive = the rest.
Columns and labels:
[1] = NCI Yeast Anticancer Drug Screen. Data for the rad50 strain (AID 155);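 note: 0% = growth of vehicle-only cultures of the same strain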; details: S. cerevisiae rad50 strain growth inhibition; at 50.0 µM; hits give high values
How it was run: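 Relative growth inhibition (compound vs vehicle) was measured in yeast with a defined repair-gene alteration.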

[2] = NCI Yeast Anticancer Drug Screen. Data for the mec2-1 strain (AID 157); details: S. cerevisiae mec2-1 strain, at 50.0 µM, hits give high values
How it was run: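 mec2-1 yeast strain, carrying an alteration in DNA damage repair or cell cycle control, was exposed to compounds; growth inhibition was measured relative to vehicle-treated controls.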

[3] = NCI Yeast Anticancer Drug Screen. Data for the sgs1 mgt1 strain (AID 161);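 note: 0% = growth of cultures given vehicle only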; details: S. cerevisiae sgs1 mgt1 strain, at 50.0 µM, hits give high values
How it was run: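 Yeast cells carrying a defined DNA-repair defect were exposed to test compounds. Growth inhibition was measured relative to vehicle-treated controls.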

[4] = NCI Yeast Anticancer Drug Screen. Data for the cln2 rad14 strain (AID 165);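 note: 0% = growth equal to vehicle treated cultures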; details: S. cerevisiae cln2 rad14 strain, at 50.0 µM, hits give high values
How it was run: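 Yeast carrying cln2 and rad14 alterations (cell cycle control and DNA damage repair) were exposed to compounds. Growth inhibition was measured against vehicle-treated controls.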

[5] = NCI Yeast Anticancer Drug Screen. Data for the bub3 strain (AID 167); details: S. cerevisiae bub3 mutant strain, at 50.0 µM, hits give high values
How it was run: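 Screening used yeast with an engineered genetic alteration affecting cell cycle control. Compound-exposed cultures were compared with vehicle cultures, and reduced growth was taken as inhibition.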

[6] = NCI Yeast Anticancer Drug Screen. Data for the mlh1 rad18 strain (AID 175); details: S. cerevisiae mlh1 rad18 strain growth inhibition; at 50.0 µM; hits give high values
How it was run: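 Growth inhibition of the yeast strain was measured after compound exposure and expressed relative to vehicle-treated controls. The strain carries defined defects in DNA damage repair.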

Measured: growth inhibition

Cc1cccc(C)c1NC(=O)C1C(=O)N(c2c(C)cccc2C)C(=O)/C1=N\NC(N)=S (stereo unspecified)
inactive: [1] -15.2% | [2] -24.4% | [3] -37.4% | [4] -9.5% | [5] -31.1% | [6] -34.9%

CN1C(=O)N(C)C(=O)C(C)(NS(=O)(=O)c2ccc(NC(=O)CCC(=O)O)cc2)C1=O
inactive: [1] 17.6% | [2] 11.6% | [3] 12.2% | [4] 16.1% | [5] 0.95% | [6] 24.3%

CCC1CCC(OC(=O)Nc2cccc3ccccc23)CC1 (stereo unspecified)
inactive: [1] 12.2% | [2] -26.1% | [3] -5.35% | [4] 3.7% | [5] 4.85% | [6] -10.4%

O=C1CCC(C(=O)Nc2ccc(Cl)cc2Cl)N1 (stereo unspecified)
inactive: [1] -0.15% | [2] 3.3% | [3] 7.2% | [4] 42.4% | [5] 3.45% | [6] 8.75%

NC(=O)c1c(N)nnc(-c2ccccc2)c1-c1ccccc1
inactive: [1] -6.15% | [2] -7.65% | [3] -5.75% | [4] -25.8% | [5] -3.45% | [6] -16.2%

COc1ccc(-c2c(C(C)=O)c(-c3ccccc3)n(C3OC(COC(C)=O)C(OC(C)=O)C(OC(C)=O)C3OC(C)=O)c(=S)c2C#N)cc1 (stereo unspecified)
inactive: [1] -17.7% | [2] -25.9% | [3] -26.1% | [4] 7.85% | [5] 0.75% | [6] -36.2%

Cc1cccc(C)c1NC(=O)C1=NC(=S)NC(c2ccccc2)C1c1nc2ccccc2s1 (stereo unspecified)
inactive: [1] -5.7% | [2] -19% | [3] -15.4% | [4] 10.2% | [5] -0.85% | [6] -1.1%

NC(=S)/N=C/C1=C(O)CCCC1=O
inactive: [1] 2.05% | [2] 5.95% | [3] 16.4% | [4] 17% | [5] 14% | [6] 11.2%

COCCCOC(=O)COc1ccccc1
inactive: [1] -11.3% | [2] -45.5% | [3] -8.65% | [4] -12.8% | [5] 11.9% | [6] -13.5%

COC(=O)/C(=N/Nc1cccc(Cl)c1)C(C(=O)C(=O)Nc1cccc(Cl)c1C)c1nc2ccccc2nc1C (stereo unspecified)
inactive: [1] 44.8% | [2] 17.9% | [3] 42% | [4] 39.3% | [5] 11.8% | [6] 14.3%

CC1C2CCC3(CCC4C5(C)CCCC4(CN(CCO)C5)C3C2)C1O (stereo unspecified)
inactive: [1] 2.1% | [2] -24.4% | [3] 5.3% | [4] 13.8% | [5] -2.4% | [6] -8.4%

CC(C)(C)[Si](C)(C)Oc1cc(CO)cc2c1cc(=N)o[n+]2[O-]
inactive: [1] -27.6% | [2] -12.9% | [3] -23.2% | [4] -30.9% | [5] -1.15% | [6] -31.2%

NC(C(=O)O)C(C(F)(F)F)C(F)(F)F (stereo unspecified)
inactive: [1] 0.95% | [2] -15.2% | [3] 4.5% | [4] 1.55% | [5] -15.7% | [6] 6.5%

COc1ccc(-n2c(=O)c(N=Nc3ccccc3Cl)c(O)n(-c3ccccc3OC)c2=S)cc1
inactive: [1] 22.4% | [2] 4.65% | [3] 33.2% | [4] -33.1% | [5] 2.2% | [6] 3.2%

CC(c1ccccc1)C1CC(=O)N(C)C1=O (stereo unspecified)
inactive: [1] 7.85% | [2] -15% | [3] 0.45% | [4] -19.9% | [5] -23.8% | [6] 2.35%

Nc1ccc(S(=O)(=O)CC(=O)N2CCOCC2)cc1
inactive: [1] 6.2% | [2] -10.8% | [3] 8.3% | [4] 17.9% | [5] 4.95% | [6] 22.5%

CS(=O)(=O)OC1CC/C=C\CCC1OS(C)(=O)=O (stereo unspecified)
inactive: [1] 1.3% | [2] 14.5% | [3] 12.3% | [4] -9.35% | [5] -15.4% | [6] -15.6%

c1cc2cc3c4c5c(cc6ccc7cc8cc9c%10c8c8c7c6c5c8c5c%10c(c1C9N1CCOCCOCCOCCOCCOCC1)c2c45)C3 (stereo unspecified)
inactive: [1] -15.1% | [2] -2.35% | [3] 3.1% | [4] 17.7% | [5] 3.35% | [6] -9.9%

c1ccc(N=C(Nc2ccccc2)N2CCCC2)cc1
inactive: [1] -33.2% | [2] -13.6% | [3] -28.1% | [4] 5.7% | [5] -19.8% | [6] -19.4%

CCC(CC)C(=O)NC(O)C(Cl)(Cl)C(C)Cl (stereo unspecified)
inactive: [1] 3.8% | [2] 27.1% | [3] 0.55% | [4] 20.3% | [5] 6.65% | [6] 14.6%

O=C(Nc1ncnc2nc(-c3ccccc3)[nH]c12)c1ccccc1
inactive: [1] -30.1% | [2] -16.9% | [3] -5% | [4] -56.3% | [5] -6.65% | [6] 5.95%

COc1ccc(-c2c(-c3ccccc3)c(-c3ccccc3)nn2-c2ccccc2)cc1
inactive: [1] 45.2% | [2] 4.85% | [3] 34.8% | [4] 22.4% | [5] 2.5% | [6] 20.9%

c1ccc(-c2ccc(-c3cc4ccccc4c4ccccc34)cc2)cc1
inactive: [1] -13.8% | [2] -15% | [3] -17.2% | [4] -5.8% | [5] -10.3% | [6] -9.2%

O=C1c2ccccc2C(=O)N1c1cccc2ccccc12
inactive: [1] 51.4% | [2] 8.2% | [3] 26.6% | [4] -19.4% | [5] 55.7% | [6] 62%

CC(C)(C)OC(=O)[N+](=N)C(=O)C1CCC(=O)N1C(=O)OCc1ccccc1 (stereo unspecified)
inactive: [1] -27.7% | [2] -33.6% | [3] -23.4% | [4] -11.4% | [5] -1.9% | [6] -20%

Cn1c(=O)c2c(nc(Cc3ccccc3)n2CC(=O)O)n(C)c1=O
inactive: [1] 0.3% | [2] -18.1% | [3] -30.8% | [4] -6.95% | [5] -32.1% | [6] -18.9%

O=[N+]([O-])c1ccccc1S(=O)(=O)N(CCCCCN(S(=O)(=O)c1ccccc1[N+](=O)[O-])S(=O)(=O)c1ccccc1[N+](=O)[O-])S(=O)(=O)c1ccccc1[N+](=O)[O-]
inactive: [1] -5.75% | [2] -5.95% | [3] 10.8% | [4] 20.6% | [5] -27.9% | [6] -11.4%

O=Cc1ccnc2ccccc12
inactive: [1] 0.9% | [2] 1% | [3] 6.25% | [4] 4% | [5] -3.55% | [6] 6.85%

Cc1ccc(S(=O)(=O)C2(NC(=O)C3CC3)CC2)cc1
inactive: [1] -6.5% | [2] -12.1% | [3] -26.2% | [4] -11.1% | [5] -30.7% | [6] -5.7%

O=C(NNc1ccccc1)c1ccc(Cl)cc1Cl
inactive: [1] 3.5% | [2] -9.4% | [3] 50% | [4] -0.05% | [5] 50.4% | [6] 34.9%

CC(=O)OC[C@@H](OC(C)=O)[C@@H](OC(C)=O)[C@H]1OC[C@@H]2C[C@H]([C@H]1OC(C)=O)N(Cc1ccccc1)O2
inactive: [1] -18.9% | [2] -13.8% | [3] -7.75% | [4] 4.25% | [5] -9.8% | [6] -0.3%

N#Cc1c2c(c(N3CCCCC3)n3c1nc1ccccc13)CCC2
inactive: [1] 19.4% | [2] 13.9% | [3] 26.8% | [4] 8% | [5] 19.9% | [6] 19.9%

CSC1=C(C#N)C(=O)N(c2ccc(C)cc2)C(=O)C1C#N (stereo unspecified)
inactive: [1] 26.1% | [2] 12.2% | [3] 31.1% | [4] 24.4% | [5] 5.5% | [6] 20.3%

CCSCC1C=CC(n2cnc3c(N)ncnc32)O1 (stereo unspecified)
inactive: [1] -10.3% | [2] -29.2% | [3] -22.1% | [4] -0.25% | [5] 5.55% | [6] 10.1%

CC(C)c1ccccc1[S+]1OC(C)(C)c2ccccc21 (stereo unspecified)
inactive: [1] -4.9% | [2] 21.9% | [3] 6.95% | [4] 9.45% | [5] -1.5% | [6] -38.7%

O=C1/C(=C\c2ccc(O)cc2)CCC/C1=C/c1ccc(Cl)c(Cl)c1
inactive: [1] -0.5% | [2] 27.4% | [3] 7.15% | [4] 35.5% | [5] -4.85% | [6] 24.6%

CC1=C(O)/C(=C/C(C)CCC/C(C)=C/C=C/C(C)CCCc2ccoc2)OC1=O (stereo unspecified)
inactive: [1] 3.05% | [2] -4.65% | [3] 2.9% | [4] 23.8% | [5] 7.45% | [6] 3.1%

O=S1(=O)CCC(Br)c2ccccc21 (stereo unspecified)
inactive: [1] -5% | [2] -0.25% | [3] 0.4% | [4] -38.5% | [5] 8.6% | [6] -12.5%

CCCCC(CC)CO (stereo unspecified)
inactive: [1] -12.4% | [2] -25% | [3] -32.7% | [4] -108% | [5] -16.5% | [6] -20.3%

CC(C)CN(CC(=O)NC(=O)c1ccccc1)CC(C)C
inactive: [1] -2.1% | [2] -10.1% | [3] -12.2% | [4] -37.9% | [5] -4% | [6] -3.8%

C=CCc1c(O)c2ccccc2[nH]c1=O
inactive: [1] -5.35% | [2] 15.6% | [3] -25.9% | [4] 12.7% | [5] 4.45% | [6] 1.5%

— PubChem BioAssay (NCI)
